Source: PubChem BioAssay AID1159580 (chemical genetic matrix, 2015)
Values joined by “and” are separate entries in the source; they are usually repeats but may differ in a detail not shown here. Identical values can stand only once. About 2,000 (36%) of roughly 5,500 compounds were called active. Not shown: some 18% with an inconclusive outcome. The list shows a part of the results. Unmarked numbers belong to inactive results. Rule as the data show it: active = normalized growth mostly below about 0.91 (no sharp cut-off); inconclusive = no clear call, values can overlap the other calls; inactive = mostly above about 0.92.

Test: chemical genetic growth profiling, strain panel (AID 1159580);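 also: tested at 20 µM; growth read once vehicle control cultures reached saturation at 30 °C; 1 = growth at the plate median or of vehicle wells; lower values mean less growth of the strain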
Conditions: S. cerevisiae deletion strains, growth OD

Q: For CCc1ccc2c(O)c3c(cc2c1C(=O)OC)C(=O)c1c(O)ccc(O)c1C3=O, which normalized growth (locus YAL013W, strain DEP1, hits give low values) is on record?
A: 0.989

Q: And the normalized growth (locus YAL021C, strain ccr4, hits give low values)?
A: 0.963

Q: What about the normalized growth (locus YAL026C, strain drs2, hits give low values) of the same molecule?
A: 0.915

Q: And the normalized growth (locus YAL030W, strain snc1, hits give low values)?
A: 0.992

Q: And the normalized growth (locus YBL061C, strain skt5, hits give low values)?
A: 0.975

Q: What about the normalized growth (locus YBR009C, strain hhf1, hits give low values) of the same molecule?
A: 0.981

Q: And the normalized growth (locus YBR021W, strain FUR4, hits give low values)?
A: 1.02

Q: What about the normalized growth (locus YBR023C, strain chs3, hits give low values) of the same molecule?
A: 0.975

Q: What about the normalized growth (locus YBR171W, strain sec66, hits give low values) of the same molecule?
A: 0.97

Q: And the normalized growth (locus YBR229C, strain ROT2, hits give low values)?
A: 0.956

Q: And the normalized growth (locus YBR231C, strain swc5, hits give low values)?
A: 0.997

Q: And the normalized growth (locus YBR279W, strain paf1, hits give low values)?
A: 0.99

Q: What about the normalized growth (locus YCL011C, strain gbp2, hits give low values) of the same molecule?
A: 0.984

Q: What about the normalized growth (locus YCL016C, strain dcc1, hits give low values) of the same molecule?
A: 0.988

Q: And the normalized growth (locus YCL029C, strain bik1, hits give low values)?
A: 0.975

Q: And the normalized growth (locus YCL069W, strain vba3, hits give low values)?
A: 0.981

Q: What about the normalized growth (locus YCR088W, strain abp1, hits give low values) of the same molecule?
A: 0.981

Q: What about the normalized growth (locus YDL005C, strain med2, hits give low values) of the same molecule?
A: 0.997

Q: What about the normalized growth (locus YDL035C, strain GPR1, hits give low values) of the same molecule?
A: 0.984

Q: What about the normalized growth (locus YDL040C, strain nat1, hits give low values) of the same molecule?
A: 1

Q: And the normalized growth (locus YDL074C, strain BRE1, hits give low values)?
A: 1.03

Q: What about the normalized growth (locus YDL101C, strain DUN1, hits give low values) of the same molecule?
A: 0.978

Q: What about the normalized growth (locus YDL134C, strain PPH21, hits give low values) of the same molecule?
A: 0.964

Q: And the normalized growth (locus YDL185W, strain tfp1, hits give low values)?
A: 0.978

Q: What about the normalized growth (locus YDL192W, strain arf1, hits give low values) of the same molecule?
A: 0.958

Q: And the normalized growth (locus YDR001C, strain nth1, hits give low values)?
A: 0.972

Q: And the normalized growth (locus YDR069C, strain doa4, hits give low values)?
A: 0.909

Q: What about the normalized growth (locus YDR101C, strain arx1, hits give low values) of the same molecule?
A: 1.02

Q: And the normalized growth (locus YDR137W, strain rgp1, hits give low values)?
A: 0.91

Q: And the normalized growth (locus YDR159W, strain sac3, hits give low values)?
A: 0.944

Q: And the normalized growth (locus YDR162C, strain NBP2, hits give low values)?
A: 0.935

Q: What about the normalized growth (locus YDR195W, strain ref2) of the same molecule?
A: 0.962

Q: And the normalized growth (locus YDR297W, strain sur2, hits give low values)?
A: 0.98

Q: What about the normalized growth (locus YDR318W, strain mcm21, hits give low values) of the same molecule?
A: 0.951

Q: What about the normalized growth (locus YDR334W, strain swr1, hits give low values) of the same molecule?
A: 0.923

Q: And the normalized growth (locus YDR335W, strain msn5, hits give low values)?
A: 0.971

Q: What about the normalized growth (locus YDR388W, hits give low values) of the same molecule?
A: 0.978

Q: And the normalized growth (locus YDR392W, strain spt3, hits give low values)?
A: 0.926

Q: What about the normalized growth (locus YDR502C, strain sam2, hits give low values) of the same molecule?
A: 0.974

Q: What about the normalized growth (locus YEL003W, strain gim4, hits give low values) of the same molecule?
A: 0.996

Q: And the normalized growth (locus YEL037C, strain rad23, hits give low values)?
A: 0.977

Q: And the normalized growth (locus YEL061C, strain CIN8 (second series), hits give low values)?
A: 0.97

Q: And the normalized growth (locus YEL061C, strain CIN8, hits give low values)?
A: 0.978

Q: What about the normalized growth (locus YER015W, strain faa2, hits give low values) of the same molecule?
A: 0.974

Q: And the normalized growth (locus YER016W, strain bim1, hits give low values)?
A: 0.986

Q: What about the normalized growth (locus YER110C, hits give low values) of the same molecule?
A: 0.979

Q: What about the normalized growth (locus YER111C, strain swi4, hits give low values) of the same molecule?
A: 0.927

Q: And the normalized growth (locus YER155C, strain BEM2 (second series), hits give low values)?
A: 0.909

Q: What about the normalized growth (locus YER155C, strain BEM2, hits give low values) of the same molecule?
A: 1

Q: What about the normalized growth (locus YER167W, strain BCK2, hits give low values) of the same molecule?
A: 0.987

Q: And the normalized growth (locus YFR010W, strain ubp6, hits give low values)?
A: 0.874 (active)

Q: And the normalized growth (locus YGL078C, strain dbp3, hits give low values)?
A: 1.01

Q: And the normalized growth (locus YGL086W, strain mad1, hits give low values)?
A: 0.987

Q: What about the normalized growth (locus YGL167C, strain pmr1, hits give low values) of the same molecule?
A: 0.979

Q: What about the normalized growth (locus YGL173C, strain kem1, hits give low values) of the same molecule?
A: 0.972

Q: What about the normalized growth (locus YGL227W, strain vid30, hits give low values) of the same molecule?
A: 1

Q: What about the normalized growth (locus YGL240W, strain doc1, hits give low values) of the same molecule?
A: 0.978

Q: And the normalized growth (locus YGL248W, strain PDE1, hits give low values)?
A: 0.955

Q: What about the normalized growth (locus YGL253W, strain hxk2, hits give low values) of the same molecule?
A: 0.982

Q: What about the normalized growth (locus YGR135W, strain pre9, hits give low values) of the same molecule?
A: 0.94

Q: And the normalized growth (locus YGR252W, strain gcn5, hits give low values)?
A: 0.977

Q: What about the normalized growth (locus YHR013C, strain ard1, hits give low values) of the same molecule?
A: 0.996

Q: What about the normalized growth (locus YHR027C, strain rpn1, hits give low values) of the same molecule?
A: 0.994

Q: And the normalized growth (locus YHR030C, strain SLT2, hits give low values)?
A: 0.986 and 0.951

Q: And the normalized growth (locus YHR079C, strain IRE1 (second series), hits give low values)?
A: 0.997

Q: And the normalized growth (locus YHR079C, strain IRE1, hits give low values)?
A: 0.954

Q: What about the normalized growth (locus YHR094C, strain hxt1, hits give low values) of the same molecule?
A: 0.978

Q: And the normalized growth (locus YHR129C, strain ARP1, hits give low values)?
A: 0.978

Q: And the normalized growth (locus YHR142W, strain chs7, hits give low values)?
A: 0.879

Q: And the normalized growth (locus YHR200W, strain rpn10, hits give low values)?
A: 0.963

Q: What about the normalized growth (locus YIL066C, strain RNR3, hits give low values) of the same molecule?
A: 0.966

Q: What about the normalized growth (locus YIL073C, strain SPO22, hits give low values) of the same molecule?
A: 1.03

Q: What about the normalized growth (locus YIL125W, strain kgd1, hits give low values) of the same molecule?
A: 0.989

Q: What about the normalized growth (locus YIR030C, strain dcg1, hits give low values) of the same molecule?
A: 0.998

Q: What about the normalized growth (locus YJL092W, strain hpr5, hits give low values) of the same molecule?
A: 0.976

Q: What about the normalized growth (locus YJL095W, strain BCK1 (second series), hits give low values) of the same molecule?
A: 0.973

Q: What about the normalized growth (locus YJL095W, strain BCK1, hits give low values) of the same molecule?
A: 0.928 and 0.964

Q: What about the normalized growth (locus YJL115W, strain asf1, hits give low values) of the same molecule?
A: 0.966

Q: And the normalized growth (locus YJL129C, strain trk1, hits give low values)?
A: 0.986

Q: And the normalized growth (locus YJL134W, strain LCB3, hits give low values)?
A: 0.99

Q: What about the normalized growth (locus YJL154C, strain vps35, hits give low values) of the same molecule?
A: 0.987

Q: And the normalized growth (locus YJL164C, strain tpk1, hits give low values)?
A: 0.968

Q: What about the normalized growth (locus YJL166W, strain qcr8, hits give low values) of the same molecule?
A: 0.961

Q: What about the normalized growth (locus YJL168C, strain set2, hits give low values) of the same molecule?
A: 0.982

Q: What about the normalized growth (locus YJL187C, strain SWE1 (second series), hits give low values) of the same molecule?
A: 0.959

Q: What about the normalized growth (locus YJL187C, strain SWE1, hits give low values) of the same molecule?
A: 0.98

Q: And the normalized growth (locus YJR043C, strain POL32, hits give low values)?
A: 0.979
